The list is not random: actives were taken first. Their share in the collection is about 13%.
Cycloheximide cs: affects cycloheximide protein synthesis inhibition readout, counter-screen; cell reporter, cycloheximide protein synthesis inhibition counterscreen; max response, %; 300,000 tested, 12% active; in the data active = max response mostly above about 13%, no sharp cut-off; inactive = mostly below about 14%; also: read at 38.3 µM for the half of the compounds with a filed dose; 0% is about no effect
HCV inh: inhibitors of hepatitis C virus infection | Huh7.5.1 HCVcc-Cre infection, luciferase reporter, 44 h | Potency, µM (doses to about 41.8 µM), for inactives: top-dose activity change, negative = inhibition, usual class: inhibitors | AID 651820 | 340,000 tested, 3.4% active; active = well fitted inhibition curve with a large enough effect; inconclusive = small, poorly fitted or top-dose-only effect, or another doubt; inactive = no such curve, though single readings can be large or run the other way; also: potency is read from the fitted curve at half-maximal effect; % is scaled to controls: 0 for no effect and ±100 for the full control effect
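A cell-based infection assay in which seeded cells (1,000 per well) receive test compound after 4 h, are inoculated with HCVcc-Cre at approximately 0.5 moi, and are incubated 44 h before luminescence detection.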
Shiga inhibitor: Shiga toxin inhibition; AID 2315; 290,000 tested, 9.2% active; inhibition, % at 38.7 µM; Vero cells, Shiga toxin protein synthesis inhibition reporter; in the data active = inhibition mostly above about 28%, no sharp cut-off; inactive = mostly below about 43%; also: 0% is about no effect
FMDV antiviral: antivirals against foot and mouth disease virus | FMDV antiviral cell-based qHTS | Potency, µM (series often up to 57.9 µM), for the others: top-dose activity change, negative = inhibition, hits mostly inhibitors | 410,000 tested, 1.2% active | AID 1159524; calls by dose curve; tested in HEK293T cells; also: read-out not given here; potency is read from the fitted curve at half-maximal effect; % is scaled to controls: 0 for no effect and ±100 for the full control effect; nearly all actives have a fitted effect of over 45% in size
LASV entry inh: inhibitors of Lassa virus binding or cell entry. Potency, µM (top dose mostly 37.9 µM), for inactives: at the top dose activity change, negative = inhibition, usual class: inhibitors. 300,000 tested, 1.2% active. Lassa virus pseudotype entry inhibition, cell reporter; calls by dose curve; tested in HEK293 cells; also: potency is read from the fitted curve at half-maximal effect; % is scaled to controls: 0 for no effect and ±100 for the full control effect; nearly all actives have a fitted effect of over 50% in size
MARV entry inh: inhibitors of Marburg virus binding or cell entry; Marburg virus pseudotyped entry inhibition, cell reporter; Potency, µM (top dose mostly 37.8 µM), without a hit: at the top dose activity change, negative = inhibition, hits mostly inhibitors; 300,000 tested, 1.8% active; calls by dose curve; tested in HEK293 cells; also: potency is read from the fitted curve at half-maximal effect; % is scaled to controls: 0 for no effect and ±100 for the full control effect
The depositor's hits bear a star; [ ] = dose if it differs, or a comment.

Screening COc1ccc(C2/C=C\CN(S(=O)(=O)c3ccc(C)cc3)CC(=O)N2Cc2cccc(F)c2)cc1 (stereo unspecified) returned Cycloheximide cs 2, HCV inh -48%, Shiga inhibitor -6, FMDV antiviral 15% and MARV entry inh 1%.
Screening Fc1cccc(F)c1-c1nc(-c2ccc(Cl)cc2)no1 returned Cycloheximide cs 56*, HCV inh 23%, Shiga inhibitor 63*, FMDV antiviral 49%, LASV entry inh 17%[46.1 µM] and MARV entry inh inconclusive.
`N=NC(=O)c1ccccc1Nc1c(O)[nH]c2ccccc12` gave HCV inh -24%, FMDV antiviral inconclusive, LASV entry inh 6.3µM* and MARV entry inh inconclusive.
`O=c1c2c(nc3cc(-c4ccc(Br)cc4)[nH]n13)CCCC2` gave Cycloheximide cs 7, HCV inh inconclusive, Shiga inhibitor 21, FMDV antiviral 12%, LASV entry inh inconclusive and MARV entry inh inconclusive.
For O=C(N/N=C/c1ccccn1)c1cc(Br)ccc1O the results were Cycloheximide cs 32*, HCV inh -4%, Shiga inhibitor 48*, FMDV antiviral -6%, LASV entry inh inconclusive and MARV entry inh -12%[46.1 µM].
For Cc1nc(N2CCOCC2)nc(N2CCCCC2)c1[N+](=O)[O-] the results were Cycloheximide cs 3, HCV inh inconclusive, Shiga inhibitor -8, FMDV antiviral -23%, LASV entry inh -29% and MARV entry inh inconclusive.
For Cc1ccc2nc(NC(=O)c3ccco3)sc2c1 the results were Cycloheximide cs 30*, HCV inh -2%, Shiga inhibitor 15, FMDV antiviral -79%, LASV entry inh 1µM* and MARV entry inh 4.5µM*.
`CC(=O)Nc1ccc(/C=N/Nc2nncc3ccccc23)cc1` gave Cycloheximide cs 50*, HCV inh -32%, Shiga inhibitor 83*, FMDV antiviral 10%, LASV entry inh 13% and MARV entry inh inconclusive.
For Clc1ccccc1-c1nc2ccccc2[nH]1 the results were Cycloheximide cs 53*, HCV inh 1%, Shiga inhibitor 81*, FMDV antiviral 22%, LASV entry inh inconclusive and MARV entry inh inconclusive.
Screening N#CC1(NC(=O)COC(=O)c2cc([N+](=O)[O-])ccc2N2CCCC2)CCCCC1 returned HCV inh inconclusive, FMDV antiviral -5%, LASV entry inh 2% and MARV entry inh -16%[46.1 µM].
Screening Cn1cccc1C(=O)OCc1ccc(F)cc1 returned Cycloheximide cs 19*, HCV inh 13%, Shiga inhibitor 50, FMDV antiviral 25%, LASV entry inh 5% and MARV entry inh 0%.
Screening CCCCNC(=O)c1nn2c(C(F)(F)F)cc(-c3ccccc3)nc2c1Br returned Cycloheximide cs -3, HCV inh inconclusive, Shiga inhibitor -4, FMDV antiviral -25%, LASV entry inh -23%[46.1 µM] and MARV entry inh -22%[46.1 µM].
For CN(C)c1ccc(S(=O)(=O)NCC(=O)N2CCN(c3ccccc3)CC2)cc1[N+](=O)[O-] the results were HCV inh -4%, FMDV antiviral 24%, LASV entry inh -17% and MARV entry inh 23%.
For CCOc1ccc(NC(=S)Nc2ccc(C)c([N+](=O)[O-])c2)cc1 the results were Cycloheximide cs -5, HCV inh -34%, Shiga inhibitor -10, FMDV antiviral -22%, LASV entry inh 1% and MARV entry inh -4%.
Screening CC(C)c1ccc(NC(=O)CSC2=Nc3ccccc3C3=NC(CCC(=O)NCc4ccc(F)cc4)C(=O)N23)cc1 (stereo unspecified) returned FMDV antiviral -36% and LASV entry inh -1%[46.1 µM].
Cc1ccccc1OCC(=O)N/N=C/c1ccc2c(c1)OCCO2 was read as Cycloheximide cs 31*, HCV inh 1%, Shiga inhibitor 19, FMDV antiviral 29%, LASV entry inh inconclusive and MARV entry inh 1%.
Screening COc1ccc(C2=NN3C(C2)c2ccccc2OC32C(=O)N(C)c3ccccc32)cc1 (stereo unspecified) returned Cycloheximide cs 62*, HCV inh -10%, Shiga inhibitor 109*, FMDV antiviral 8%, LASV entry inh inconclusive and MARV entry inh inconclusive.
Screening Cc1nn(-c2ccccc2)c(Cl)c1/C=N/Nc1ccc(S(=O)(=O)Nc2ccccc2C(=O)O)cc1[N+](=O)[O-] returned Cycloheximide cs 7, HCV inh 3%, Shiga inhibitor -9, FMDV antiviral 14%, LASV entry inh -10% and MARV entry inh 4%.
For CC1=NN(C(N)=S)C(=O)C1N=Nc1ccccc1C (stereo unspecified) the results were Cycloheximide cs 11, HCV inh 2%, Shiga inhibitor 38, FMDV antiviral 15%, LASV entry inh 4% and MARV entry inh inconclusive.
`Cn1ccc2c(-c3ccc(C(N)=O)cc3)cc3c(c21)C1CCC3C1` (stereo unspecified) gave FMDV antiviral -24% and MARV entry inh inconclusive.
`O=C(O)/C=C/C(=O)Nc1ccc2nccnc2c1` gave Cycloheximide cs 23*, HCV inh 4%, Shiga inhibitor 46, FMDV antiviral 45%, LASV entry inh 9% and MARV entry inh 23%[46.1 µM].
Screening COC(=O)C1=C(C)NC(=O)/C1=C\c1cccs1 returned Cycloheximide cs 1, HCV inh inconclusive, Shiga inhibitor -2, FMDV antiviral 9%, LASV entry inh 0% and MARV entry inh -12%.
Screening Cc1ccc(/C=N/n2c(COc3ccccc3)n[nH]c2=S)s1 returned Cycloheximide cs 4, HCV inh -12%, Shiga inhibitor -15, FMDV antiviral -9%, LASV entry inh 6.5µM* and MARV entry inh 8%.
Screening Cc1ccc(NC(=O)COC(=O)Cc2csc(-c3ccc(Cl)cc3)n2)cc1C returned Cycloheximide cs 23*, HCV inh 2%, Shiga inhibitor active, FMDV antiviral 34%, LASV entry inh 13% and MARV entry inh 21%.
Screening COc1ccc2[nH]c(=O)c(C(c3nnnn3C3CCCC3)N(C)C3CCCCC3)cc2c1 (stereo unspecified) returned Cycloheximide cs -3, HCV inh -12%, Shiga inhibitor 14, FMDV antiviral 33%, LASV entry inh 2% and MARV entry inh 5.2µM*.
`CCOc1ccc2nc(SCC(=O)N(CC(C)C)c3c(N)n(Cc4ccccc4)c(=O)[nH]c3=O)[nH]c2c1` gave HCV inh inconclusive, FMDV antiviral -3%, LASV entry inh inconclusive and MARV entry inh inconclusive.
`COc1ccc(NS(=O)(=O)NC(=O)c2c(C)n(C)c3ccccc23)cc1` gave Cycloheximide cs 24*, HCV inh 15%, Shiga inhibitor -6 and FMDV antiviral -1%.
`CCn1c(SCC(=O)c2ccccc2)nc2ccccc2c1=O` gave Cycloheximide cs 19, HCV inh inconclusive, Shiga inhibitor 20, FMDV antiviral -4%, LASV entry inh -16% and MARV entry inh -16%[46.1 µM].
For O=C(COC(=O)c1ccccc1Nc1ccccc1)NCc1ccccc1 the results were Cycloheximide cs -1, HCV inh 5%, Shiga inhibitor -4, FMDV antiviral 7%, LASV entry inh 8% and MARV entry inh 15%.
C/C(=N\NC(=O)C(=O)Nc1cc(Cl)ccc1Cl)c1ccncc1 was read as Cycloheximide cs -4, HCV inh 2%, Shiga inhibitor 2, FMDV antiviral -7%, LASV entry inh 8% and MARV entry inh 9%.
Screening [O-]/C(=C(\C(=S)Nc1ccc(SC(F)F)cc1)[n+]1cccc(CO)c1)c1ccc(Cl)s1 returned Cycloheximide cs 12, HCV inh -25%, Shiga inhibitor -5, FMDV antiviral 17%, LASV entry inh 6% and MARV entry inh 29%[46.1 µM].

Compound activity (PubChem BioAssay)
